Several values for one entry are separate records, joined by “and”; a condition that tells them apart may be missing. Identical values can stand only once. Results filed as inconclusive are left out. Activity calls are given as the source filed them. Unless noted, calls follow the shape of the dose curve; as a rule, active = well fitted cell-killing curve with a large enough effect in the repeat runs; inconclusive = weak or mixed curves, or effect the other way; inactive = no such curve, though single readings can be large or run the other way.
% is scaled to controls: 0 for no effect and ±100 for the full control effect.

One test deals with Retinoic acid receptor RXR-alpha (Homo sapiens) (UniProt P19793). Put plainly: qHTS assay to identify small molecule agonists of the RXR signaling pathway (AID 1159527; calls by dose curve; also: nearly all actives have a fitted effect of over 35% in size). The settings on record: HEK293T RXRa-UAS-bla, beta-lactamase ratio, 16 h; series mostly up to 76.8 µM; activation: at the top concentration. The gist of the method: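 Reporter activation is measured as beta-lactamase activity via FRET substrate cleavage (emission 460/530 nm) in HEK 293T cells expressing an RXR-alpha-driven bla construct, following 16 hr compound exposure at 37 C.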
Retinoic acid receptor RXR-alpha (Homo sapiens), sequence (P19793 whole entry, looked up): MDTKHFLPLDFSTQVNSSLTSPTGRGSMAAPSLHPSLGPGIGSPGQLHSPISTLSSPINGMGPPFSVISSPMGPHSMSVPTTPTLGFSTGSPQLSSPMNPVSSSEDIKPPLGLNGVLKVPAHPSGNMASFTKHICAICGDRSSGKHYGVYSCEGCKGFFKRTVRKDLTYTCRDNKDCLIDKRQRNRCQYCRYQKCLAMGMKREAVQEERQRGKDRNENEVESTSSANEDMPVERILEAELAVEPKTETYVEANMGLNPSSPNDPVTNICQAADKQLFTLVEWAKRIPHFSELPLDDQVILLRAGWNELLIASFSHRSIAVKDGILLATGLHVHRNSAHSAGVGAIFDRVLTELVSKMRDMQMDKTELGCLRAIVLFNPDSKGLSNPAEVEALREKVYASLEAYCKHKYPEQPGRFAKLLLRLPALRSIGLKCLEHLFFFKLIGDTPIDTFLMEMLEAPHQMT
Background: Quantitative high-throughput screening tests each substance at several concentrations.
`COc1ccc(OC)c(CC(C)N)c1` (configuration not stated): the “activation” value was 2.33% (inactive).
The same measure, in the same setting: next, `CCCOCC(=Nc1ccc(Cl)cc1C(F)(F)F)n1ccnc1`: -0.148% (inactive); `CCOP(=S)(OCC)OC(Cl)C(Cl)(Cl)Cl` (configuration not stated): -7.11% (inactive).

Test system in the next test: not listed separately
The test can be described thus: qHTS assay to identify small molecule agonists of the RXR signaling pathway - cell viability counter screen (AID 1159529). Also: nearly all actives have a fitted effect of over 50% in size. Also: potency is read from the fitted curve at half-maximal effect. The settings on record: RXR-alpha-bla HEK293T viability, CellTiter-Glo, 16 h; series mostly up to 76.8 µM; activity change, negative = cytotoxicity: at the top concentration. The method in brief:
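Tox21 10K compounds were tested for cytotoxicity against GeneBLAzer RXR-alpha HEK 293T cells grown in 2% charcoal-stripped FBS. Exposure lasted 16 hr at 37 C, 5% CO2; viability read by CellTiter-Glo luminescence.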
Regarding `CCCSP(=O)(OCC)SCCC`, the “activity change, negative = cytotoxicity” value is 2.02% (inactive).
Regarding `CCCCCCCCCCCCCCCCCCn1cc[n+](C)c1`, the Potency is 10.9 µM (active).
Still for that read-out and setting: for `C[C@@H]1CC[C@@]2(OC1)O[C@H]1[C@@H](O)[C@H]3[C@@H]4CC[C@H]5C[C@@H](O[C@@H]6O[C@H](CO)[C@H](O[C@@H]7O[C@H](CO)[C@@H](O)[C@H](O[C@@H]8OC[C@@H](O)[C@H](O)[C@H]8O)[C@H]7O[C@@H]7O[C@H](CO)[C@@H](O)[C@H](O[C@@H]8O[C@H](CO)[C@@H](O)[C@H](O)[C@H]8O)[C@H]7O)[C@H](O)[C@H]6O)[C@H](O)C[C@]5(C)[C@H]4CC[C@]3(C)[C@H]1[C@@H]2C` the value was 4.13 µM (active); for `CC(C)CC(C)Nc1ccc(Nc2ccccc2)cc1` (configuration not stated), 54 µM (active).
`COc1cc(C=O)cc2c1[C@H](COC(N)=O)[C@]1(OC(C)=O)ON2C[C@H]2[C@@H]1N2C(C)=O`: the “activity change, negative = cytotoxicity” value was 20.6% (inactive).
As for `C[C@H]1O[C@@H](O[C@H]2[C@@H](O)C[C@H](O[C@H]3[C@@H](O)C[C@H](O[C@H]4CC[C@@]5(C)[C@H](CC[C@@H]6[C@@H]5CC[C@]5(C)[C@@H](C7=CC(=O)OC7)CC[C@]65O)C4)O[C@@H]3C)O[C@@H]2C)C[C@H](O)[C@@H]1O`, the Potency is 0.0621 µM (active).
For the compound `COc1ccc(OC)c(CC(C)N)c1` (configuration not stated), the “activity change, negative = cytotoxicity” value was 1.97% (inactive).
Take `CCOP(=O)(NC(C)C)Oc1ccc(SC)c(C)c1` (configuration not stated): the “activity change, negative = cytotoxicity” value was -11.3% (inactive).
Still for that read-out and setting: next, `CCCCCCCCCCCCCN1CC(C)OC(C)C1` (configuration not stated): -7.6% (inactive); `C=CC(=O)OCCCCOC(=O)C=C`: 2.51% (inactive).
On to `Clc1ccc(C(c2ccc(Cl)cc2)C(Cl)(Cl)Cl)cc1`, for which the Potency was 22 µM (active) and 30.9 µM (active) and 23.9 µM (active).
The same measure, in the same setting: next, `CCc1nn(C)c(C(=O)NCc2ccc(C(C)(C)C)cc2)c1Cl`: 43.6 µM (active).
On to `O=c1c(C2CC(c3ccc(-c4ccc(Br)cc4)cc3)Cc3ccccc32)c(O)sc2ccccc12` (configuration not stated), for which the “activity change, negative = cytotoxicity” value is -9.96% [at 35.3 µM] (inactive).
In the case of `CC[C@H](C)[C@H]1O[C@]2(C=C[C@@H]1C)C[C@@H]1C[C@@H](C/C=C(\C)[C@@H](O[C@H]3C[C@H](OC)[C@@H](O[C@H]4C[C@H](OC)[C@@H](O)[C@H](C)O4)[C@H](C)O3)[C@@H](C)/C=C/C=C3\CO[C@@H]4[C@H](O)C(C)=C[C@@H](C(=O)O1)[C@]34O)O2`, the Potency is 16.3 µM (active).
Take `CN(C)C(=S)S`: the Potency is 1.22 µM (active) and 43.6 µM (active).
Consider `COP(=O)(OC)SCn1c(=O)oc2cc(Cl)cnc21`, for which the “activity change, negative = cytotoxicity” value is -18% (inactive).
For `CC(C)C1CCC(Cc2ccc(Cl)cc2)C1(O)Cn1cncn1` (configuration not stated), the Potency was 54.4 µM (active).
`O=C(CCl)Nc1ccccc1`: the “activity change, negative = cytotoxicity” value is 5.05% (inactive).
Take `N#CSCSC#N`: the Potency was 17.8 µM (active) and 17.2 µM (active).
Still for that read-out and setting: for `COC12CC[C@@]3(C[C@@H]1C(C)(O)C(C)(C)C)[C@H]1Cc4ccc(O)c5c4[C@@]3(CCN1CC1CC1)[C@H]2O5` (some centres not stated) the value was 21.7 µM (active).
As for `CCOP(=S)(OCC)OC(Cl)C(Cl)(Cl)Cl` (configuration not stated), the “activity change, negative = cytotoxicity” value was 0.371% (inactive).
On the same count and under the same terms, for `O=c1ssc(Cl)c1Cl` the value was -5.31% (inactive).
For the compound `C[C@H]1CC[C@@H]2[C@@H](C)[C@H]3[C@H](C[C@H]4[C@@H]5CC=C6CC(O[C@@H]7O[C@H](CO)[C@H](O)[C@H](O[C@@H]8O[C@H](CO)[C@@H](O)[C@H](O)[C@H]8O)[C@H]7O[C@H]7O[C@@H](C)[C@H](O)[C@@H](O)[C@H]7O)CC[C@]6(C)[C@H]5CC[C@]34C)N2C1` (some centres not stated), the Potency is 14.3 µM (active).
Same read-out and setting: for `CCN(CC)C(=S)[S-].CCN(CC)C(=S)[S-].[Zn+2]` the value was 1.72 µM (active).
On to `Cc1ccc(OP(=O)(Oc2ccccc2)Oc2ccccc2)cc1`, for which the “activity change, negative = cytotoxicity” value is -28.4% (inactive).
In the case of `CCOCn1c(-c2ccc(Cl)cc2)c(C#N)c(Br)c1C(F)(F)F`, the Potency was 19.5 µM (active).
Same read-out and setting: next, `CCCCN(CCCC)C(=S)[S-].CCCCN(CCCC)C(=S)[S-].[Zn+2]`: 4.36 µM (active); `CC(C)OC(=O)C(O)(c1ccc(Cl)cc1)c1ccc(Cl)cc1`: 38.9 µM (active).
As to `COC(=O)N(C(=O)N1CO[C@@]2(C(=O)OC)Cc3cc(Cl)ccc3C2=N1)c1ccc(OC(F)(F)F)cc1`, the “activity change, negative = cytotoxicity” value is -8.19% (inactive).

Values taken from PubChem BioAssay (Tox21).
